Where “and” joins values, the source holds several entries; their conditions need not be identical. Equal entries are not always repeated. About 2,000 (36%) of roughly 5,500 compounds were called active. Inconclusive results (about 18%) are left out. Cut-off read from the data, not from the text of the source: active = normalized growth mostly below about 0.91 (no sharp cut-off); inconclusive = no clear call, values can overlap the other calls; inactive = mostly above about 0.92. Some of the results follow.
Test: chemical genetic growth profiling, strain panel (AID 1159580);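 note: tested at 20 µM; growth read once vehicle control cultures reached saturation at 30 °C; 1 = growth at the plate median or of vehicle wells; lower values mean less growth of the strain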
Conditions: growth OD

Measured: normalized growth

CC(C)OC(=O)C(C)(C)Oc1ccc(C(=O)c2ccc(Cl)cc2)cc1
inactive: S. cerevisiae deletion strains, locus YJR075W, strain HOC1, active compounds read low 0.957 and 0.996 | S. cerevisiae deletion strains, locus YKL009W, strain mrt4, active compounds read low 0.906 | S. cerevisiae deletion strains, locus YKL068W, active compounds read low 0.987 | S. cerevisiae deletion strains, locus YKL085W, strain MDH1 (second series), active compounds read low 0.947 | S. cerevisiae deletion strains, locus YKL085W, strain MDH1, active compounds read low 0.947 | S. cerevisiae deletion strains, locus YKL160W, strain elf1, active compounds read low 0.987 | S. cerevisiae deletion strains, locus YKL190W, strain CNB1, active compounds read low 0.974 | S. cerevisiae deletion strains, locus YKR001C, strain vps1, active compounds read low 0.971 | S. cerevisiae deletion strains, locus YKR026C, strain gcn3, active compounds read low 0.959 | S. cerevisiae deletion strains, locus YKR091W, strain srl3, active compounds read low 0.977 | S. cerevisiae deletion strains, locus YLL001W, strain dnm1, active compounds read low 0.96 | S. cerevisiae deletion strains, locus YLL026W, active compounds read low 0.969 | S. cerevisiae deletion strains, locus YLL041C, strain sdh2, active compounds read low 0.975 | S. cerevisiae deletion strains, locus YLR027C, strain aat2, active compounds read low 0.967 | S. cerevisiae deletion strains, locus YLR039C, strain RIC1, active compounds read low 0.935 | S. cerevisiae deletion strains, locus YLR058C, strain SHM2, active compounds read low 1 | S. cerevisiae deletion strains, locus YLR102C, strain apc9, active compounds read low 0.988 | S. cerevisiae deletion strains, locus YLR113W, strain HOG1, active compounds read low 0.942 | S. cerevisiae deletion strains, locus YLR221C, strain rsa3, active compounds read low 0.976 | S. cerevisiae deletion strains, locus YLR258W, strain gsy2, active compounds read low 0.957 | S. cerevisiae deletion strains, locus YLR262C, strain YPT6 (second series), active compounds read low 0.962 | S. cerevisiae deletion strains, locus YLR262C, strain YPT6, active compounds read low 0.984 | S. cerevisiae deletion strains, locus YLR268W, strain sec22, active compounds read low 0.971 | S. cerevisiae deletion strains, locus YLR320W, strain mms22, active compounds read low 0.96 | S. cerevisiae deletion strains, locus YLR330W, strain CHS5, active compounds read low 1.01 | S. cerevisiae deletion strains, locus YLR342W, strain FKS1 (second series), active compounds read low 1.12 | S. cerevisiae deletion strains, locus YLR342W, strain FKS1, active compounds read low 0.955 | S. cerevisiae deletion strains, locus YLR357W, strain rsc2, active compounds read low 0.957 | S. cerevisiae deletion strains, locus YLR370C, strain arc18, active compounds read low 0.967 | S. cerevisiae deletion strains, locus YLR371W, strain rom2, active compounds read low 0.986 | S. cerevisiae deletion strains, locus YLR384C, strain iki3, active compounds read low 0.971 | S. cerevisiae deletion strains, locus YLR418C, strain cdc73, active compounds read low 0.879 | S. cerevisiae deletion strains, locus YML016C, strain PPZ1, active compounds read low 1.01 | S. cerevisiae deletion strains, locus YML032C, strain rad52, active compounds read low 0.984 | S. cerevisiae deletion strains, locus YML120C, strain ndi1, active compounds read low 0.964 | S. cerevisiae deletion strains, locus YML124C, strain tub3, active compounds read low 0.982 | S. cerevisiae deletion strains, locus YMR058W, strain fet3, active compounds read low 0.987 | S. cerevisiae deletion strains, locus YMR078C, strain ctf18, active compounds read low 0.982 | S. cerevisiae deletion strains, locus YMR125W, strain sto1, active compounds read low 0.942 | S. cerevisiae deletion strains, locus YMR129W, active compounds read low 0.97 | S. cerevisiae deletion strains, locus YMR205C, strain PFK2, active compounds read low 0.923 | S. cerevisiae deletion strains, locus YMR223W, strain ubp8, active compounds read low 0.958 | S. cerevisiae deletion strains, locus YMR231W, strain pep5, active compounds read low 0.969 | S. cerevisiae deletion strains, locus YMR263W, strain SAP30, active compounds read low 1 | S. cerevisiae deletion strains, locus YMR307W, strain GAS1, active compounds read low 0.807 and 0.993 | S. cerevisiae deletion strains, locus YNL067W, strain RPL9B, active compounds read low 0.973 | S. cerevisiae deletion strains, locus YNL071W, strain lat1, active compounds read low 0.941 | S. cerevisiae deletion strains, locus YNL128W, strain TEP1, active compounds read low 1.01 | S. cerevisiae deletion strains, locus YNL153C, strain GIM3, active compounds read low 1.01 and 1.02 | S. cerevisiae deletion strains, locus YNL175C, strain NOP13, active compounds read low 1.02 | S. cerevisiae deletion strains, locus YNL183C, strain NPR1, active compounds read low 0.893 | S. cerevisiae deletion strains, locus YNL197C, strain WHI3, active compounds read low 1.03 | S. cerevisiae deletion strains, locus YNL209W, strain ssb2, active compounds read low 0.983 | S. cerevisiae deletion strains, locus YNL224C, strain SQS1, active compounds read low 0.991 | S. cerevisiae deletion strains, locus YNL233W, strain BNI4, active compounds read low 0.978 | S. cerevisiae deletion strains, locus YNL248C, strain rpa49, active compounds read low 0.997 | S. cerevisiae deletion strains, locus YNL250W, strain rad50, active compounds read low 0.989 | S. cerevisiae deletion strains, locus YNL271C, strain bni1, active compounds read low 0.985 | S. cerevisiae deletion strains, locus YNL298W, strain CLA4, active compounds read low 0.992 | S. cerevisiae deletion strains, locus YNL307C, strain MCK1, active compounds read low 0.973 | S. cerevisiae deletion strains, locus YNL322C, strain KRE1 (second series), active compounds read low 0.983 | S. cerevisiae deletion strains, locus YNL322C, strain KRE1, active compounds read low 1.01 and 0.984 | S. cerevisiae deletion strains, locus YNR049C, strain mso1, active compounds read low 0.98 | S. cerevisiae deletion strains, locus YNR052C, strain pop2, active compounds read low 0.991 | S. cerevisiae deletion strains, locus YOL006C, strain TOP1, active compounds read low 0.61 | S. cerevisiae deletion strains, locus YOL012C, strain htz1 0.615 | S. cerevisiae deletion strains, locus YOL147C, strain pex11, active compounds read low 0.984 | S. cerevisiae deletion strains, locus YOR001W, strain rrp6, active compounds read low 0.99 | S. cerevisiae deletion strains, locus YOR061W, strain CKA2, active compounds read low 0.986 | S. cerevisiae deletion strains, locus YOR069W, strain VPS5, active compounds read low 1.01 | S. cerevisiae deletion strains, locus YOR070C, strain gyp1, active compounds read low 0.971 | S. cerevisiae deletion strains, locus YOR080W, strain dia2, active compounds read low 0.972 | S. cerevisiae deletion strains, locus YOR083W, strain WHI5 (second series), active compounds read low 1.12 | S. cerevisiae deletion strains, locus YOR083W, strain WHI5, active compounds read low 0.996 | S. cerevisiae deletion strains, locus YOR106W, strain vam3, active compounds read low 0.927 | S. cerevisiae deletion strains, locus YOR136W, strain idh2, active compounds read low 0.989 | S. cerevisiae deletion strains, locus YOR144C, strain elg1, active compounds read low 0.992 | S. cerevisiae deletion strains, locus YOR184W, strain ser1, active compounds read low 0.909 | S. cerevisiae deletion strains, locus YOR231W, strain MKK1, active compounds read low 0.949 | S. cerevisiae deletion strains, locus YOR265W, strain rbl2, active compounds read low 0.97 | S. cerevisiae deletion strains, locus YOR270C, strain vph1, active compounds read low 0.799 | S. cerevisiae deletion strains, locus YOR290C, strain snf2, active compounds read low 0.97 | S. cerevisiae deletion strains, locus YOR316C, strain cot1, active compounds read low 0.988 | S. cerevisiae deletion strains, locus YPL051W, strain arl3, active compounds read low 1 | S. cerevisiae deletion strains, locus YPL055C, strain LGE1, active compounds read low 0.971 | S. cerevisiae deletion strains, locus YPL078C, strain atp4, active compounds read low 0.985 | S. cerevisiae deletion strains, locus YPL106C, strain sse1, active compounds read low 1.02 | S. cerevisiae deletion strains, locus YPL240C, strain hsp82, active compounds read low 0.994 | S. cerevisiae deletion strains, locus YPL241C, strain CIN2, active compounds read low 0.99 and 0.991 | S. cerevisiae deletion strains, locus YPL256C, strain CLN2, active compounds read low 0.953 | S. cerevisiae deletion strains, locus YPR119W, strain clb2, active compounds read low 0.983 | S. cerevisiae deletion strains, locus YPR141C, strain kar3, active compounds read low 0.985 | S. cerevisiae deletion strains, locus YPR163C, strain tif3, active compounds read low 0.981 | S. cerevisiae deletion strains, locus YPR167C, strain met16, active compounds read low 0.984 | S. cerevisiae deletion strains, strain wtn01, active compounds read low 0.987 | S. cerevisiae strains, strain wild type, active compounds read low 0.993

— PubChem BioAssay AID1159580 (chemical genetic matrix, 2015)
